Results as given in PubChem BioAssay AID1347047 (National Center for Advancing Translational Sciences (NCATS), 2019).
About 10 (0.7%) of roughly 1,400 compounds were called active. Roughly 2% stayed inconclusive and do not appear here. The call rests on the fitted dose curve; in most records, active means well fitted inhibition curve with a large enough effect; inconclusive means small, poorly fitted or top-dose-only effect; inactive means flat fitted curve, though single readings scatter. The full list was thinned out, with actives kept by preference.

Target: Luciferin 4-monooxygenase (Photinus pyralis) (UniProt P08659)
Assay: Natriuretic polypeptide receptor (hNpr1) antagonism - Confirmation firefly luciferase (FLuc) inhibition counterscreen; on activity change, negative = inhibition: 0% is about no effect
Details: purified FLuc enzyme, luminescence, Km substrate; series mostly up to 57.6 µM; activity change, negative = inhibition: at the top concentration
Description: Firefly (Photinus pyralis) luciferase (FLuc) is one of the more frequently used transcriptional reporter genes, and it has also been developed as a cellular sensor for cyclic nucleotides. (Fan F & Wood KV, 2007; Fan F et al., 2008) However, a significant number of compounds that populate chemical libraries have been identified as FLuc ligands which can be mistaken for modulators of the intended targeted pathways, receptors or enzymes. (Auld, DS et al. 2008; Thorne, N et al. 2012) Therefore, the FLuc enzyme assay conducted at sensitive Km level substrate conditions is used to counter-screen for potential FLuc ligands. Auld DS, Thorne N, Nguyen DT & Inglese J A specific mechanism for nonspecific activation in reporter-gene assays. ACS Chem Biol. 2008, 3: 463-470. DOI: 10.1021/cb8000793 Fan F, Binkowski BF, Butler BL, Stecha PF, Lewis MK, Wood KV. Novel genetically encoded biosensors using firefly luciferase. ACS Chem Biol. 2008, 3: 346-351. DOI: 10.1021/cb8000414 Fan F and Wood KV. Bioluminescent assays for high-throughput screening. Assay Drug Dev Technol. 2007, 5: 127-136. […] Chemistry & Biology, 2012, 19: 1060-1072. DOI.org/10.1016/j.chembiol.2012.07.015
PROTOCOL TABLE (as described by Inglese J, Shamu CE and Guy RK. 2007) SEQUENCE No. (e.g., 1, 2, 3, etc.); PARAMETER (e.g., Cells, Incubation, Reagent, etc.); VALUE and DESCRIPTION. FLUC KM ENZYME COUNTERSCREEN (Thorne, N.T. et al. 2012) 1. Reagent. Add 3 uL of D-luciferin substrate buffer per well into Greiner 1536-well white/solid bottom high base, medium bind plates. 2. Compounds. Library compounds and PTC124 control added at 23nL per well, transferred by Pin Tool. 3. Incubation. Incubate plates at room temperature for […], protect from light. 4. Reagent. Add 1uL of P. pyralis luciferase (FLuc) per well of Greiner 1536-well plates. 5. Incubation. Incubate plates at room temperature for 10 min., protect from light. 6. Detector. FLuc luminescence measured using CCD-based camera (Viewlux). NOTES (numbers refer to Sequence numbers above) 1. Substrate buffer: 10 uM D-luciferin final concentration in 50 mM Tris-Acetate, pH 7.6, 10 mM Mg-Acetate, 10 uM ATP, 0.01% Tween-20, and 0.05% BSA buffer added at 3uL/well to 13 x Greiner 1536-well white/solid bottom high base, medium bind plates. 2. PTC124 stock solution prepared (10 mM in DMSO; Auld D.S. et al. 2010). Working dilution for dispense = 10 mM stock dilution (57.5 uM final concentration; 16-pt 1:3 titration in duplicate = final concentration range of 57.5 uM - 4 pM). 23nL of library compounds, PTC124 control or DMSO vehicle control transferred to the 13 substrate-containing Greiner white/solid bottom high base, medium bind plates in 11 interplate 1:3 titrations (see Yasgar, A. et al. 2008) with Pintool. 3. Substrate incubated for 30-50 min. at ambient temperature protected from light with metal lid. 4. Enzyme solution: 10 nM P. pyralis luciferase (FLuc) final concentration in 50 mM Tris-Acetate, pH 7.6 added at 1uL to 13 x Greiner 1536-well white/solid bottom high base, medium bind plates. 5. Substrate and enzyme incubated with test library compounds and controls for 10 min. at ambient temperature protected from light with metal lid. 6. Read final Luminescence on the ViewLux. [Exposure = 30 s.; Gain = High; Speed = Slow; and Binning = 2X.] REFERENCES: Auld DS, Lovell S, Thorne N, Lea WA, Maloney DJ, Shen M, Rai G, Battaile KP, Thomas CJ, Simeonov A, Hanzlik RP and Inglese J. Molecular basis for the high-affinity binding and stabilization of firefly luciferase by PTC124. […] Chemistry & Biology, 2012, 19: 1060-1072. doi.org/10.1016/j.chembiol.2012.07.015 Yasgar A, Shinn P, Jadhav A, Auld DS, Michael S, Zheng W, Austin CP, Inglese J and Simeonov A, Compound Management for Quantitative High-Throughput Screening. J. Assoc. Lab. Auto., 2008, 13: 79-89. doi: 10.1016/j.jala.2007.12.004
Potency means the concentration at half of the fitted maximal effect.

Luciferin 4-monooxygenase (Photinus pyralis), sequence (P08659 whole entry, looked up): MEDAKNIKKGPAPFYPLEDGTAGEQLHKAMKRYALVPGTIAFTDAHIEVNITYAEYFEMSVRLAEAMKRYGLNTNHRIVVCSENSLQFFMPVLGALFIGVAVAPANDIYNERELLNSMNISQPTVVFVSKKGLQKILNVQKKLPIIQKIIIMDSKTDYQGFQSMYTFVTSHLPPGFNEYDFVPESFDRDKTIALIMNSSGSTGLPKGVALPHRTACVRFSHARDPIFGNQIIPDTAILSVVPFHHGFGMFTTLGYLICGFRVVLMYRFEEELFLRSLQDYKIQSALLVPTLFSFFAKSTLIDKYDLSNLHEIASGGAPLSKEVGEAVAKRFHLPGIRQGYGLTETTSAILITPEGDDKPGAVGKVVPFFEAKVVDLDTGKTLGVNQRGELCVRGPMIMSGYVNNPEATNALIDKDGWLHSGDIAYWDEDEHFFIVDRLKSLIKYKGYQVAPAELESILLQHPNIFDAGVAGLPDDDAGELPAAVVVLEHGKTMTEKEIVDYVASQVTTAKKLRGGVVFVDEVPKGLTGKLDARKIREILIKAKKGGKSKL

Structure (SMILES) | activity change, negative = inhibition | Potency
CC1=NS(=O)(=O)N(C)C=C1C(=O)OCc1noc(-c2ccco2)n1 | 1.54% (inactive) | –
COc1cccc(-c2noc(CC3CCN(C(=O)c4ccc(F)cc4)CC3)n2)c1 | -3.83% (inactive) | –
O=C(c1cc(F)ccc1Cl)N1CCN(c2cc(-c3ccc(F)cc3)[nH]n2)CC1 | -1.63% (inactive) | –
CN(C)CCNC(=O)C(C)(C)Oc1nn(Cc2cccc(Cl)c2)c2ccccc12 | 2.6% [at 86.2 µM] (inactive) | –
Cc1ccc2nc(C3CCCN(Cc4ccc(C#N)cc4)C3)[nH]c(=O)c2c1 (stereo not drawn) | -0.515% (inactive) | –
O=C(c1ccccc1)N1CCNc2cnc(Nc3cccc(C(F)(F)F)c3)nc2C1 | -2.64% [at 86.2 µM] (inactive) | –
Cc1nn2c(c1-c1ccccc1-c1ccccc1)N(CC1CC1)CCC2 | -14.2% [at 86.2 µM] (inactive) | –
CC(C)c1nncn1C1CCN(S(=O)(=O)c2cccc(Br)c2)CC1 | -1.18% (inactive) | –
CC(=O)N1CCC(NC[C@H]2O[C@H](Cc3cc(-c4cccc(O)c4)on3)CC[C@@H]2O)CC1 | -16.5% [at 86.2 µM] (inactive) | –
O=C1c2cnc(-c3ccc(Cl)cc3)nc2OCCN1Cc1ccccc1 | – | 2500 nM (active)
C1CCC(COCCc2noc(C3CNC3)n2)C1 | -2.28% (inactive) | –
COc1ccc(CN2C(=O)CO[C@H]3CN(Cc4ccc5c(c4)OCO5)C[C@H]32)cc1 | -0.695% [at 86.2 µM] (inactive) | –
O=C(c1ccc(F)cc1Cl)N1CCC(n2cc(-c3nc(-c4ccccc4)no3)nn2)C1 (stereo not drawn) | -8.65% (inactive) | –
OC1(Cc2cc(-c3ccccc3)no2)CCN(c2ncncn2)CC1 | 3.35% (inactive) | –
COc1ccc(-c2noc(CC3CCN(C(=O)CC4CCCCC4)CC3)n2)cc1 | -0.775% (inactive) | –
COc1ccc(-c2noc(CC3CCN(C(=O)Cc4ccc(OC)c(OC)c4)CC3)n2)cc1 | 0.775% (inactive) | –
Cc1nn2c(c1-c1ccnn1C(C)C)N(CC1CCOCC1)CCC2 | 1.23% [at 86.2 µM] (inactive) | –
O=C(c1ccccc1)N1CCC(C(=O)N2CCC(Cc3nc(-c4ccc(F)cc4)no3)CC2)CC1 | -0.881% (inactive) | –
O=[S+]1([O-])NCC2(CCCN(Cc3ccc(C(F)(F)F)cc3)C2)Oc2ncccc21 (stereo not drawn) | -1.58% (inactive) | –
COc1ccccc1Nc1cnc2ccc(N(C)Cc3cccnc3)nn12 | 0.521% [at 86.2 µM] (inactive) | –
O=C(c1ccc2cc[nH]c2c1)N1CCC2(CC1)N=C(c1ccc(Cl)cc1)NO2 | -17.6% (inactive) | –
Cc1noc(C)c1-c1cc(-c2ccccc2Oc2ccccc2)cn2cncc12 | 0.554% [at 86.2 µM] (inactive) | –
COC(=O)C1=C(C)N=C2SC=C(CC(=O)NCCC(C)C)N2C1c1ccccc1Cl (stereo not drawn) | 0.647% (inactive) | –
Cc1cccc(CN2CCc3nc(C(=O)Nc4ccc(Cl)cc4)oc3CC2)c1 | 1.12% [at 86.2 µM] (inactive) | –
Cc1cccc(C(=O)N2CCC(Oc3ccc(-c4noc(C(C)C)n4)cc3)C2)c1 (stereo not drawn) | -14.1% (inactive) | –

Structure (SMILES) | activity change, negative = inhibition | Potency
Cc1cc(N2CCCC(Cn3cc(Cc4ccccc4)nn3)C2)nc(N)n1 (stereo not drawn) | 4.71% (inactive) | –
CC1(CCCCc2ccccc2)COc2ccc(C(=O)N3CC[S+](=O)([O-])CC3)cc2N1 (stereo not drawn) | 0.713% (inactive) | –
Cc1cccc(C(=O)N2CCC3(CC2)CC(N(Cc2ccc(F)cc2)C2CC2)CCO3)c1 (stereo not drawn) | 10.7% (inactive) | –
COC(=O)c1cccc(NC(=O)CCNc2c(C)nc3cnccn23)c1 | -21.9% (inactive) | –
COc1ccc(CCNC(=O)c2noc(-c3ccc(C)cc3)n2)cc1OC | -6.77% (inactive) | –
COc1ccc(C2Cn3nnc(C(=O)N4CCN(C(=O)c5ccc(C)cc5C)CC4)c3CO2)cc1 (stereo not drawn) | 0.552% (inactive) | –
O=C(c1cccc(F)c1)N1CCOC[C@H](Oc2ccc(C(F)(F)F)cc2)C1 | 1.12% [at 86.2 µM] (inactive) | –
O=c1[nH]c(C2CCCN(Cc3ccccn3)C2)nn1-c1ccc(Cl)cc1 (stereo not drawn) | 5.04% (inactive) | –
COc1ccc(C(=O)N2CCC(n3cc(-c4nc(C(C)C)no4)nn3)CC2)cc1F | 1.05% (inactive) | –
CC(C)c1cc(C(=O)N2CCC(n3cc(-c4ccccn4)nn3)CC2)n(C)n1 | -0.701% (inactive) | –
Fc1ccc(CNC[C@H]2Cn3c(-c4ccc5c(c4)OCCO5)cnc3CO2)cc1 | -0.417% [at 86.2 µM] (inactive) | –
COc1ccc(OCC2(C)COc3ccc(C(=O)Nc4cccnc4)cc3N2)cc1 (stereo not drawn) | -15.3% [at 86.2 µM] (inactive) | –
Cc1noc(C)c1-c1cnc2[nH]cc(CC(=O)N3CCOCC3)c2c1 | 1.18% [at 86.2 µM] (inactive) | –
CN(Cc1csc(-c2ccccc2)n1)c1cc(C2CC(O)C2)nc(N)n1 (stereo not drawn) | -2.31% (inactive) | –
O=C(CCC1CCN(C(=O)c2ccccc2F)CC1)Nc1cccc(Cl)c1 | -0.361% (inactive) | –
O=C(c1ccccn1)N1CC(Oc2ccc(-c3noc(C4CC4)n3)cc2)C1 | -4.39% (inactive) | –
Cc1ccc(C(=O)N2CCN(c3cc(-c4ccc(Cl)cc4)[nH]n3)CC2)c(C)c1 | 6.33% (inactive) | –
CN1CCN(C(=O)C(C)(C)Oc2nn(Cc3cccc(Cl)c3)c3ccccc23)CC1 | 0.269% [at 86.2 µM] (inactive) | –
COc1ccc(S(=O)(=O)N2CCc3c(C(=O)NCCc4ccccn4)cccc32)cc1 | 0.595% (inactive) | –
COc1ccc(-c2noc(CC3CCN(C(=O)Cc4ccccc4)CC3)n2)cc1 | -0.401% (inactive) | –
Cc1cccc(-c2cccc(CN)c2)c1 | 2.71% [at 86.2 µM] (inactive) | –
O=C1Nc2ccccc2CN(Cc2ccccc2)C12CCNCC2 | 4.28% (inactive) | –
COc1cccc(C2C(C(=O)Nc3ccccc3)=C(C)N=C3SC=C(CC(=O)NCC(C)C)N32)c1 (stereo not drawn) | -12.5% (inactive) | –
N#Cc1cccc(CN2CCC(C3=NC(O)c4cc(F)ccc4N3)CC2)c1 (stereo not drawn) | -0.458% (inactive) | –
Cc1ccc(C)c(C(=O)N2CCC3(CC2)N=C(c2ccc(Cl)cc2)NO3)c1 | -2.55% (inactive) | –

Structure (SMILES) | activity change, negative = inhibition | Potency
CCc1ccc(C(=O)N2CCN(c3cc(-c4ccc(F)cc4)[nH]n3)CC2)cc1 | 13.4% (inactive) | –
COc1ccc(C(CC(=O)N(C)Cc2cc(C3CC3)n[nH]2)c2ccccc2)cc1 (stereo not drawn) | 5.77% (inactive) | –
CC1=NS(=O)(=O)N(C)C=C1C(=O)OCc1nc(-c2ccc(C)cc2)no1 | -14.4% (inactive) | –
Cc1c[nH]c(CN2CCCC(CCc3ccc(F)cc3F)C2)c(C)c1=O (stereo not drawn) | 1.09% (inactive) | –
O=C(N1CCN(c2cc(-c3ccc(Cl)cc3)[nH]n2)CC1)C1(c2ccccc2)CC1 | -0.0118% (inactive) | –
COc1cccc(CNC(=O)Cn2c(N(C)Cc3ccccc3)nc(C)cc2=O)c1OC | 0.184% (inactive) | –
O=C1NCN(Cc2ccc(Cl)cc2)C12CCN(Cc1ccccc1)CC2 | -0.162% [at 86.2 µM] (inactive) | –
Cc1ccc2c(c1)nc1n2[C@@H](CNS(=O)(=O)c2ccccc2)COC1 | -0.128% [at 86.2 µM] (inactive) | –
COc1cccc(C2Cn3nnc(-c4nc(-c5ccccc5)no4)c3CO2)c1 (stereo not drawn) | -7.75% (inactive) | –
CCN(CCCNC(=O)c1nnn2cc(-c3ccccc3)[nH]c(=O)c12)c1ccccc1 | -2.16% (inactive) | –
COc1ccc(CC(=O)N2CCC(Cc3nc(-c4ccccc4)no3)CC2)cc1OC | 4.11% (inactive) | –
O=C(c1ccc(F)cc1F)N1CCN(c2cc(-c3ccc(Cl)cc3)[nH]n2)CC1 | 1.19% (inactive) | –
c1ccc(CO[C@@H]2CO[C@H]3[C@@H]2OC[C@@H]3n2nnnc2SCc2ccco2)cc1 | -4.3% [at 86.2 µM] (inactive) | –
Cc1ccc(OCc2nc(C3CCN(C(=O)CCc4nc5ccc(Cl)cc5[nH]4)CC3)no2)cc1 | -2.06% (inactive) | –
CC(C)c1noc(-c2cn(C3CCN(C(=O)c4ccc(N(C)C)cc4)C3)nn2)n1 (stereo not drawn) | -0.906% (inactive) | –
O=C(NCC1CC1)c1nc2c(o1)CCN(Cc1cccc(F)c1F)CC2 | -0.6% [at 86.2 µM] (inactive) | –
COc1ccc(-c2noc(CC3CCN(C(=O)Cc4ccc(C)cc4)CC3)n2)cc1 | -1.24% (inactive) | –
CC1(C(=O)NCc2ccc3c(c2)OCO3)CCc2cnc(NCc3ccccc3)nc21 (stereo not drawn) | -0.097% [at 86.2 µM] (inactive) | –
Cc1cc(CNC(=O)c2ccc(-c3ccccc3Cl)o2)n(C)n1 | -6.14% (inactive) | –
O=C(NCc1nnc2cc(-c3nc(C4CC4)no3)ccn12)c1ccc(F)cc1Cl | -1.04% (inactive) | –
Cc1nc(-c2ccncc2)ncc1C(C)Nc1ncnc(C)c1C (stereo not drawn) | -0.924% (inactive) | –
COc1cccc(NC(=O)Cn2c(N(C)Cc3ccccc3)nc(C)cc2=O)c1 | 0.159% (inactive) | –
COc1ccc(C2Cn3nnc(C(=O)N4CCN(C(=O)c5cccc(Cl)c5)CC4)c3CO2)cc1 (stereo not drawn) | 1.68% (inactive) | –
